Measured values taken from PubChem BioAssay (NCI).
“And” between values parts separate entries of the source, which are not always exact repeats. Equal values may be shown once. Compounds without any hit were thinned out: in the full panel of roughly 83,000, 20% have a hit.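 Plates (96-well) were seeded with cells, treated with compound at one concentration, and incubated for 48 hours before percent growth was determined.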 A number with no mark means an inactive call. The source made the active and inactive calls. How the source made its calls: active means growth percent below 10; inactive means the rest.

What was measured:
Assay in all cases: NCI-60 one-dose screen, 48 h (100 = growth as untreated, 0 = no growth, -100 = all killed)
Settings in all cases: 10 µM unless noted
NCI-H23 lung = tested on: NCI-H23 lung
NCI-H226 lung = tested on: NCI-H226 lung
NCI-H322M lung = tested on: NCI-H322M lung
HOP-62 NSCLC = tested on: HOP-62 NSCLC
NCI-H460 lung = tested on: NCI-H460 lung
HOP-92 NSCLC = tested on: HOP-92 NSCLC
NCI-H522 lung = tested on: NCI-H522 lung
A549/ATCC NSCLC = tested on: A549/ATCC NSCLC
786-0 renal = tested on: 786-0 renal
COLO 205 colon = tested on: COLO 205 colon
DU-145 prostate = tested on: DU-145 prostate
K-562 leukemia = tested on: K-562 leukemia
MALME-3M melanoma = tested on: MALME-3M melanoma
MDA-MB-231 breast = tested on: MDA-MB-231 breast
RXF 393 renal = tested on: RXF 393 renal
SF-268 CNS = tested on: SF-268 CNS
SF-295 CNS = tested on: SF-295 CNS
SF-539 CNS = tested on: SF-539 CNS
UACC-257 melanoma = tested on: UACC-257 melanoma
M14 melanoma = tested on: M14 melanoma

Compound | growth (NCI-H23 lung) | growth (NCI-H226 lung) | growth (NCI-H322M lung) | growth (HOP-62 NSCLC) | growth (NCI-H460 lung) | growth (HOP-92 NSCLC) | growth (NCI-H522 lung) | growth (A549/ATCC NSCLC) | growth (786-0 renal) | growth (COLO 205 colon) | growth (DU-145 prostate) | growth (K-562 leukemia) | growth (MALME-3M melanoma) | growth (MDA-MB-231 breast) | growth (RXF 393 renal) | growth (SF-268 CNS) | growth (SF-295 CNS) | growth (SF-539 CNS) | growth (UACC-257 melanoma) | growth (M14 melanoma)
CN1C2C=CC(=O)C1C1C(=O)N(c3ccccc3)C(=O)C12 (stereo not given) | 96.7% | 105% | 98.4% | 91.2% | 80.6% | 32.3% | -8.8% (active) | 106% | 93.5% | 99.9% | 37.3% | 40.8% | 82.5% | 93.9% | 59.1% | 74.1% | 99% | 66.5% | 81.8% | 105%
COc1ccc(-n2[nH]c3c(cnc4ccccc43)c2=O)cc1 | 73.1% and 95.9% | 103% and 95.3% | 93.2% and 101% | 100% and 94.5% | 103% and 108% | 99.8% and 102% | 89.2% | 92.4% and 102% | 77.7% and 91.3% | 137% and 119% | 95.8% and 101% | 112% and 90.7% | 63.7% and 105% | 119% | 110% and 98.3% | 103% and 106% | 86.9% and 92.7% | 87.8% and 93.4% | 109% | 92.3% and 104%
O=C(O)C#Cc1ccc(Cl)cc1 | 109% | 93.2% | 111% | 89.3% | 105% | 97.8% | 87.2% | 87.2% | 99.4% | 99.9% | 109% | 88.5% | 104% | 100% | 108% | 104% | 99.7% | 102% | 87.3% | 98.2%
COc1ccc(CCl)c(C)c1OC | 96.2% | 95.8% | 95.8% | 104% | 103% | 86.1% | 99.8% | 102% | 106% | 109% | 104% | 6.6% (active) | 84.9% | 98.5% | 112% | 97.1% | 95.3% | 99.4% | 96% | 110%
NC1=NC(c2ccccc2)N=C(Nc2ccccc2)N1 (stereo not given) | 79.5% and 66.5% | 81.7% and 52.5% | 91.5% and 84.7% | 78.1% and 74.8% | 103% and 95% | 81% and 89.1% | 83.8% and 110% | 94.1% and 106% | 93.3% and 101% | 91.7% and 63.4% | 105% and 100% | 53.4% and 65.1% | 84.9% and 53.8% | 101% and 74.6% | 91.5% | 49.2% and 54% | 87.5% and 83.6% | 84.8% and 55.2% | 91.9% and 108% | 81.9% and 75.9%
Cc1c(Cl)cc(Cl)c(N)c1Cl | 103% | 102% | 115% | 107% | 105% | 76.9% | 97.4% | 107% | 109% | 108% | 121% | 106% | 109% | 98.9% | 108% | 104% | 102% | 96.4% | 106% | 105%
S=c1ccc2ccccc2[nH]1 | 107% and 101% | 90.2% and 104% | 96.8% and 96.2% | 92.2% and 93.3% | 107% | 86.5% and 94.5% | 93.3% and 89.6% | 95.7% and 94.4% | 107% and 106% | 94.3% and 114% | 115% and 111% | 90.7% and 103% | 85.9% and 98.5% | 93.9% and 100% | 106% and 105% | 107% and 99.7% | 104% and 109% | 97.9% and 102% | 101% and 92.3% | 99.6% and 107%
